# aSyn yeast inh = inhibitors of alpha-synuclein toxicity in yeast; 0.14% of 370,000 active; Potency, µM (highest dose often 46.1 µM), inactives show top-dose growth rescue (activation), usual class: activators; Yeast expressing alpha-synuclein, growth rescue, BacTiter-Glo, 24 h; AID 652106; also: % of control where 0% means no effect; nearly all actives have a fitted effect of over 65% in size
#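 Readout is rescue of growth in alpha-synuclein-expressing yeast, so inhibitors of toxicity appear as activators. Growth after 24 hr at 30 deg C in galactose medium is quantified by luminescence.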
# FUS yeast rescue = suppressors of FUS proteinopathy in yeast | S. cerevisiae FUS-expressing, growth rescue, OD600, 24 h | Potency, µM (titrated, usually from 76.6 µM), most hits filed as activators | AID 1347120 | 0.24% of 390,000 active;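 also: plate controls were DMSO vehicle for no effect and reference control for full effect; nearly all actives have a fitted effect of over 55% in size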
#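 Yeast expressing FUS under galactose induction, OD 0.005 in 2% galactose medium; compounds in a dilution series, 24 h at 30C. Growth rescue by absorbance at 600 nm; CP55940 positive control, DMSO negative.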
# TDP43 rescue = inhibitors of TDP-43 toxicity in yeast; TDP-43 expressing yeast growth rescue, BacTiter-Glo, 24 h; Potency, µM (titrated, usually from 46.1 µM), inactives show at the highest dose growth rescue (activation), hits mostly activators; 1.8% of 410,000 active; also: % of control where 0% means no effect; nearly all actives have a fitted effect of over 50% in size
#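 Yeast cells expressing TDP-43 under galactose induction are exposed to compounds for 24 hr at 30 deg C. BacTiter-Glo luminescence measures growth, so protective compounds score as activators.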
# Abeta rescue = A-beta toxicity reversal in yeast | yeast expressing A-beta42, growth rescue, OD600, 48 h; response scale: 0% DMSO, 100% iron-clioquinol control | Potency, µM (doses to about 46.1 µM), usual class: activators | 0.063% of 410,000 active | AID 1347071; also: nearly all actives have a fitted effect of over 55% in size
#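 Growth rescue measured by 600 nm absorbance after 48 h yeast culture at 30 C with compound. Values normalized between DMSO and an equimolar ferric chloride plus clioquinol control.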
# Active calls of the source: *; i = inactive; ? = inconclusive; / = no result given; [ ] = dose if it differs, or a comment. Only some compounds are listed: those with a hit (about 2.1% of all), similar ones and a draw of the others. Calls follow the shape of the dose curve; as a rule, active = well fitted curve in the direction sought with a large enough effect; inconclusive = small, poorly fitted or top-dose-only effect, or another doubt; inactive = no such curve, though single readings can be large; an effect the other way counts as inactive or inconclusive. Potency is read from the fitted curve at half-maximal effect.
SMILES,aSyn yeast inh,FUS yeast rescue,TDP43 rescue,Abeta rescue
CSc1nc(S(=O)(=O)c2ccc(C)cc2)c(Cl)s1,1%,i,13µM*,i
Cc1ccc(-c2ccc(=O)n(Cc3cccc(Br)c3)n2)cc1,22µM*,?,4%,i
CCN(CC)C(=O)COc1ccc(S(=O)(=O)N2CCOCC2)cc1,-1%,i,-19%,i
O=C(/C=C/c1cccc(Cl)c1)NCc1cccs1,0%,i,18µM*,i
Cc1nc2nncn2c(NCc2ccc(F)cc2)c1C,/,i,4%,i
COC(OC)c1ccc(C#N)c(SCc2ccccc2)n1,-2%,i,14µM*,i
c1csc(-c2nn3cnnc3c3ccccc23)c1,-1%,i,22µM*,i
COC1=C(Nc2ccc(C)cc2)C(=O)c2ccccc2C1=O,-16%,/,10µM*,i
NC(=O)CSc1ccc2nnc(-c3ccncc3)n2n1,-2%,/,/,/
COc1ccc(N2C(=O)CC(SCC(=O)O)C2=O)cc1 (configuration not stated),1%,i,1%,i
Cc1ccc(C)c2c1cc(C)c1nnc(SCC(=O)c3cccs3)n12,16%,i,22µM*,i
Clc1ccc2nc(-c3ccncc3)cc(-c3ccccc3)c2c1,1%,i,22%,i
COC(=O)N1C(=O)[C@@](c2ccc(OC)cc2)(C(C)C)N1C(=O)OC,8%,i,15%,i
O=C(N1CCCC1)C12CCC3CC(CC(C3)C1)C2,-1%,i,4%,i
O=C(NCc1ccco1)c1cc2cc(Br)ccc2o1,-3%,i,22µM*,i
CCCCNc1ncnc2c1cnn2-c1ccc(C)cc1C,-10%,i,13µM*,i
CN(C)c1cccc(NC(=O)C2Cc3c(-c4ccccc4Oc4ccccc4)ccnc3O2)c1 (configuration not stated),-1%,25µM*,22%,i
Nc1ncnc2nc(-c3ccccc3)[nH]c12,-9%,i,17%,i
COc1ccc(NC(=O)c2ccco2)cc1NC(=O)c1cccc(OC(C)C)c1,1%,i,13µM*,i
O=c1n(Cc2ccccc2)nc2n1-c1ccccc1OC2,/,i,?,i
O=C1C2C3C=CC(C3)C2C(=O)N1CN(Cc1ccccc1)CN1C(=O)C2C3C=CC(C3)C2C1=O (configuration not stated),6%,i,5.6µM*,i
Clc1cccc(Cl)c1CON/C=N/c1ncnc2sccc12,5%,i,0%,i
CC(=O)/C=C\c1ccccc1OC(=O)c1cc2ccccc2oc1=O,7%,i,16%,i
Cc1cc2n(n1)C(c1sccc1C)Nc1ccccc1-2 (configuration not stated),-2%,i,18µM*,i
C/C(=N\NC(=O)COc1ccccc1-c1ccccc1)c1cccnc1,8%,i,22%,i
SMILES,aSyn yeast inh,FUS yeast rescue,TDP43 rescue,Abeta rescue
FC(F)(F)c1cc(-c2ccco2)nc(NCc2ccco2)n1,1%,i,?,i
COc1ccc(C(=O)C=Cc2ccc3c(c2)OCO3)cc1OC,-1%,i,14µM*,i
OC(CCN1CCOCC1)c1ccccc1 (configuration not stated),-4%,i,-9%,i
O=C(Nc1cccc(Oc2ccccc2)c1)C1Cc2c(-c3ccco3)ccnc2O1 (configuration not stated),-4%,i,18µM*,i
O=C(N/N=C/c1cc(Cl)ccc1O)c1ccc(Br)cc1,15%,?,-12%,i
O=C(Nc1cccc(F)c1)c1cnc2sc(N3CCCC3)nn2c1=O,/,i,22%,i
N#CC1=C(N)N(c2ccccc2)C(=O)C1,5%,i,16%,i
O=C(O)c1ccc(S(=O)(=O)NCc2ccc3c(c2)OCO3)cc1,-3%,i,-4%,i
O=[N+]([O-])c1ccc(Oc2cccc(Br)c2)c2ccncc12,6%,i,16µM*,i
Cc1csc(NC(=O)CCCc2cccs2)n1,-3%,i,13%[9.22 µM],i
O=C(Nc1nnc(COc2ccc(Cl)cc2)s1)c1cccs1,-23%,i,-7%,i
C#CCOCCOCCOCCNc1nc(N2CCN(C(=O)CCCCCCCCCCNC(=O)[C@H](CCC(=O)O)n3cc(CCCCCN)nn3)CC2)nc(N2CCN(C(=O)CCCCCCCCCCNC(=O)[C@@H]([C@H](C)O)n3cc(C)nn3)CC2)n1,-10%,13µM*,-16%,i
COc1ccc(C(=O)c2sc(Nc3ccccc3)nc2N)cc1,-3%,i,2%,i
CCC(=NCc1ccc(Cl)c(Cl)c1)c1nc(-c2ccco2)oc1O,9%,i,14µM*,i
Cc1ccc([C@H]2C(C(=O)O)=CC[C@@H](c3cccc(C)c3)N2S(=O)(=O)c2ccc(C)cc2)cc1,3%,i,11%,i
CC(C)(C)C(=O)Nc1nnc(COc2ccc(Cl)cc2)s1,26%,i,11µM*,?
CCC(C)(C)NC(=O)C(C)OC(=O)c1nsc(Cl)c1Cl (configuration not stated),-3%,i,-16%,?
COc1ccc(C(O)c2nc(-c3cccs3)cs2)cc1 (configuration not stated),18%,i,16µM*,i
CC(NC(=O)OCc1ccccc1)C(=O)Oc1cc2oc(=O)cc(-c3ccccc3)c2cc1Cl (configuration not stated),3%,i,6.3µM*,i
O=C(Nc1ccc2c(c1)OCO2)c1cc(C2CCCN(C(=O)CCc3ccccc3)C2)on1 (configuration not stated),-4%,?,22µM*,i
CCCCN(C=O)c1c(CC)nc2ccc(C(=O)N3CCN(S(=O)(=O)CC)CC3)cn12,1%,i,12%,i
Cc1ccc(CSc2ncnc3c2cnn3Cc2ccccc2)cc1,-2%,i,-7%,i
Cc1nc(Nc2ccc(S(N)(=O)=O)cc2)sc1C(=O)Nc1ccccc1,-2%,i,-9%,i
O=C(CSc1ccccc1F)Nc1ccc(N2CCOCC2)cc1,2%,i,14%,i
Cc1ccc(CCNC(=O)C2CCCN(S(=O)(=O)c3c(C)noc3/C=C/N(C)C)C2)cc1 (configuration not stated),0%,20µM*,9%,i
